Assay outcomes: PubChem BioAssay, several laboratories
IEC-6 tox: counter-screen for KLF5 inhibitors: cytotoxicity in IEC-6 cells | inhibition, % at 5 µM | IEC-6 cytotoxicity, luminescence viability | 290,000 tested, 0.78% active;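 further: 0% = plate median of test compound wells and 100% = cytotoxic reference compound wells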
APP 5UTR inh: APP translation inhibition. 190,000 tested, 0.82% active. SH-SY5Y APP 5'UTR-luciferase reporter, luminescence. inhibition, % at 2 µM;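 active means inhibition above a set limit, derived from the sample mean plus 3 SD, cut at about 45% in these data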
BaF3 parental: counter-screen for JAK2V617F inhibitors: parental Ba/F3 viability inhibitors; inhibition, % at 5.6 µM; CellTiter-Glo ATP luminescence; AID 1486; 220,000 tested, 1.1% active;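 active means inhibition above a per-campaign cutoff, the mean inhibition of all tested compounds plus 3 SD, cut at about 27% in these data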;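 further: 0% = DMSO wells and 100% = JAK Inhibitor I control wells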
KLF5 inhibitor: suppresses KLF5 promoter-driven expression; 290,000 tested, 0.23% active; AID 1700; DLD-1 KLF5 promoter-luciferase reporter, luminescence; inhibition, % at 5 µM;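 active means inhibition above a per-plate limit of that plate's mean compound inhibition plus 3 SD, cut at about 60% in these data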;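 further: 0% = DMSO wells and 100% = LY294002 at 200 µM; higher means less KLF5 promoter-driven luciferase light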
Ba/F3 V617F tox: reduce viability of Ba/F3 cells dependent on JAK2V617F | Ba/F3 EpoR-JAK2V617F viability, ATP luminescence | 220,000 tested, 1.1% active | inhibition, % at 5.6 µM;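 active means inhibition above the campaign mean plus 3 SD over all tested compounds, cut at about 24% in these data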;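 further: cytokine-independent growth of Ba/F3 cells driven by EpoR plus mutant JAK2; 0% = DMSO-treated cells and 100% = JAK inhibitor I control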
IEC-6 cytotox cf: confirmation of cytotoxic compounds in rat IEC-6 intestinal epithelial cells; shares compounds with IEC-6 tox; IEC-6 rat intestinal epithelial viability, luminescence; inhibition, % at 5 µM; 1,900 tested, 63% active;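 further: 0% = vehicle and 100% = reference cytotoxic drug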
Starred values were filed as active, the others as inactive; . = not tested or not shown. The list is not random: actives were taken first. Their share in the collection is about 1.9%. Unless noted, no stated cut-off is given here; in the data, active means inhibition above about 22%; inactive means the rest.

SMILES	IEC-6 tox	APP 5UTR inh	BaF3 parental	KLF5 inhibitor	Ba/F3 V617F tox	IEC-6 cytotox cf
Cc1cc(OCCSc2nnc(-c3cccs3)n2C)ccc1Cl	-4	-10	8	-27	0	.
CC1(C)N=C(N)N=C(N)N1c1ccc(Oc2ccc(Cl)cc2)c(Cl)c1	55*	.	.	2	.	33*
COc1ccccc1-c1c(C#N)c(N)nc2c1CCc1ccccc1-2	24*	-3	8	16	12	19
Nc1ccc(S(=O)C(F)(F)F)cc1 (stereo unspecified)	-1	11	1	-11	0	.
COc1ccc(C(=O)N/C(=C\c2cn(S(=O)(=O)N(C)C)c3ccccc23)C(=O)N2CCOCC2)cc1	-3	.	.	-31	.	.
COc1ccc(S(=O)(=O)Nc2cc(SCC(=O)O)c(O)c3ccccc23)cc1	20	.	.	-81	.	.
Cc1ccc(CN2CCCCC2C(=O)Nc2ccc(Oc3cccnc3)cc2)o1 (stereo unspecified)	38*	.	.	27	.	37*
CCc1nc(N)nc(N)c1-c1ccc(Cl)cc1	49*	-9	97*	13	97*	36*
CCOC(=O)c1cc2c(ccn2C)n1CC(=O)N(Cc1ccccc1)c1ccccc1	32*	-19	6	-3	4	2
CC(C)OCCCNC1=C(Cl)C(=O)c2ccccc2C1=O	51*	.	2	-29	-5	-3
CCCC(=O)Nc1ccc2c(c1)nc(CN1CCN(C(=O)OCC)CC1)n2CC	31*	.	.	49	.	18
O=C(c1cccc(Cl)c1)N1CCC(N2CCC(C(=O)N3CCCC3)CC2)CC1	-1	.	.	-31	.	.
COc1cc2c(cc1OC)CN(C(=O)/C=C/c1cccs1)CC2	59*	.	63*	47	81*	52*
CCSC1=NCCN1C(=O)C(C)(C)Oc1ccc(Cl)cc1	3	-30	-2	-14	5	.
CCC1=C([N+](=O)[O-])C(c2ccc3c(c2)OCO3)NC(=O)N1 (stereo unspecified)	-7	.	.	10	.	.
CCOc1ccc(C2=Nn3c(nnc3-c3ccc(OC)cc3)SC2)cc1	34*	95*	57*	-5	73*	52*
Cc1ccc(/C=N/NC(=O)c2ccc3c(c2)OCCO3)s1	34*	.	37*	-36	65*	49*
CC(=O)OCC[n+]1c(C)n(-c2ccccc2)c2ccc(Cl)cc21	1	-46	12	-28	-2	.
COc1ccccc1-c1cc(C(=O)NC2CCN(C)CC2)c2ccc(Cl)c(C)c2n1	30*	.	.	-20	.	-3
NNC(=O)c1cc2sccc2s1	63*	.	78*	22	80*	6
COc1ccc(NC(=O)Cc2ccccc2)cn1	2	-9	2	-4	-3	.
O=C(Cc1noc2ccccc12)Nc1ccccn1	-4	-33	2	-57	0	.
COc1ccccc1CNS(=O)(=O)c1ccc(-c2cc(C)no2)cc1	79*	.	.	53	.	53*
Cc1nn(C(C)C(=O)c2cccc(Cl)c2)c(C)c1[N+](=O)[O-] (stereo unspecified)	1	12	4	6	0	.
Cc1nc2ccc(NC(=O)c3cncc(Br)c3)cc2s1	88*	.	60*	39	80*	-4
SMILES	IEC-6 tox	APP 5UTR inh	BaF3 parental	KLF5 inhibitor	Ba/F3 V617F tox	IEC-6 cytotox cf
COc1cc(/C=N/NC(=O)c2ccc(COc3cc(C)ccc3C(C)C)cc2)cc(OC)c1O	5	14	2	-33	-3	.
Cn1c(=O)n(C)c2cc([N+](=O)[O-])c(N3CCN(CCO)CC3)cc21	2	13	7	-20	2	.
CCn1c(=O)n(CC)c2cc(NC(=O)C(C)c3ccccc3)c(Br)cc21 (stereo unspecified)	0	.	.	-36	.	.
COC(=O)c1cccc(/C=N/NC(N)=S)c1O	49*	.	7	54	0	12
NC(=O)N/N=C/c1c(Sc2nnnn2-c2ccccc2)nc2ccccn2c1=O	11	.	-1	-35	-3	.
CCOC(=O)C(NC(=O)Nc1ccc(Cl)cn1)(Oc1ccc(F)cc1)C(F)(F)F (stereo unspecified)	25*	-7	12	-3	7	-4
Cc1ccc(CNC(=O)c2cc(Cl)cc(Cl)c2)n1C	0	.	.	-4	.	.
O=C(CSc1nnc(CNC(=O)c2c(F)cccc2F)o1)NCc1ccc(F)cc1	6	.	.	-4	.	.
COc1ccc(-c2cc(C(=O)N3CCN(c4ccccc4)CC3)c3ccccc3n2)cc1	28*	75*	10	-5	2	6
CS(=O)(=O)c1sc(C#N)c2c1C(=O)CC(c1ccccc1)C2 (stereo unspecified)	75*	.	92*	-11	99*	20
CCOc1ccc(Nc2cc(C)c3ccccc3n2)cc1	2	.	.	-27	.	.
COc1ccc(OC)c(NC(=O)c2nc(S(=O)(=O)Cc3ccccc3)ncc2Cl)c1	75*	.	.	45	.	6
Nc1nc(SCn2nnc3ccccc3c2=O)n[nH]1	0	-15	9	-41	4	.
CCOc1ccc(Br)cc1S(=O)(=O)Nc1cccc(S(=O)(=O)N(C)c2ccccc2)c1	5	6	3	16	5	.
O=C(O)c1ccccc1NC(=O)c1ccccc1Nc1ccccc1	35*	.	.	21	.	11
C=CCNC(=O)NC(=O)CN1C(=O)NC(c2ccccc2)(c2ccccc2)C1=O	5	.	.	1	.	.
CCOC(=O)Nc1nc(-c2ccccc2)c(C(=O)c2ccccc2)s1	86*	94*	80*	55	80*	58*
CCc1nnc(NC(=O)c2ccncc2)s1	5	8	5	-12	3	.
CCSc1nsc(NC(=O)Nc2ccccc2F)n1	-3	.	.	-155	.	.
CC(=O)c1ccc(NC(=O)c2cnsn2)cc1	-4	-90	4	-76	1	.
CCN1CCN(CCNC(=O)c2ccc(/C=C3/Sc4ccccc4N(Cc4ccccc4C)C3=O)cc2)CC1	30*	-1	14	-71	7	18
Cc1cccc2cc3c(nc12)SC(=NCC1CCCO1)N(Cc1ccco1)C3 (stereo unspecified)	88*	2	9	9	9	4
Cc1c(C(=O)NCc2nnc(-c3ccccc3)o2)oc2c(F)cccc12	-2	.	.	-23	.	.
COc1ccc(NC(=O)c2nc(S(=O)(=O)Cc3cccc(C)c3)ncc2Cl)c(OC)c1	66*	.	.	24	.	20
CCOC(=O)c1[nH]c(C)c(C(=O)Nc2cc(OC)ccc2OC)c1C	86*	91*	75*	60	75*	61*
CCOC(=O)CNc1nc(Cl)nc(Nc2ccc(Cl)cc2)n1	0	.	-12	7	6	.
Cc1nc2ccccn2c1-c1ccnn1S(=O)(=O)c1ccc(F)cc1	2	.	2	-5	-2	.
O=C(Nc1cccc(S(=O)(=O)Nc2ccc(Cl)cc2)c1)c1ccc[n+]([O-])c1	7	.	-3	0	1	.
